Data taken from PubChem BioAssay AID686979 (National Center for Advancing Translational Sciences (NCATS), 2013).
Where “and” joins values, the source holds several entries; their conditions need not be identical. Equal values may be shown once. Out of some 420,000 compounds screened, about 50,000 (12%) were called active. Roughly 26% stayed inconclusive and do not appear here. The entries come from a sample that favours actives as a whole. Unmarked numbers belong to inactive results. Calls come from the whole dose curve; as a rule, active = well fitted inhibition curve with a large enough effect; inconclusive = small, poorly fitted or top-dose-only effect; inactive = flat fitted curve, though single readings scatter.

assay: qHTS for Inhibitors of human tyrosyl-DNA phosphodiesterase 1 (TDP1): qHTS in cells in presence of CPT; conditions: chicken DT40 Tdp1-/-;hTDP1 cells + 20 nM CPT, ATP luminescence, 48 h; series mostly up to 46.2 µM; activity change, negative = growth inhibition: at the top concentration; note: nearly all actives have a fitted effect of over 55% in size
In short: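 Cell growth measured by CellTiter-Glo luminescence after a minimum 48 h, 37 C compound exposure with 20 nM CPT in Tdp1-knockout DT40 cells stably expressing hTDP1, seeded 400/well; qHTS titration format.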
% is set by controls: 0 for no effect and ±100 for the full control effect; potency is the fitted concentration of half-maximal effect.

SMILES | activity change, negative = growth inhibition | Potency
COc1cc(C(=O)NCc2nnc(SCC(=O)c3ccc(Cl)cc3)o2)cc(OC)c1OC | -18.9% | 
O=C(NCc1ccccc1)C(c1cccnc1)N(C(=O)c1csnn1)c1ccc(F)cc1 (stereo not given) | -0.462% | 
COc1ccc(S(=O)(=O)N(C)C[C@H]2OCc3cnnn3CCCC(=O)N([C@H](C)CO)C[C@H]2C)cc1 | -22.7% | 
O=S1(=O)CCN(Cc2ccccc2)CC1 | -3.67% | 
O=C(NCC(=O)N1CCN(c2ncc(C(F)(F)F)cc2Cl)CC1)c1ccc(Br)o1 |  | 16.4 µM (active)
CC(CC(=O)Nc1ccc(F)cc1F)S(=O)(=O)c1ccc2c(c1)NC(=O)CO2 (stereo not given) | -20.8% | 
O=S(=O)(c1ccc2nc(N3CCN(c4cccc(Cl)c4)CC3)ccc2c1)N1CCCCC1 | 4.01% | 
O=C(NC1CC1)C(Cc1ccccc1)NS(=O)(=O)c1ccccc1F (stereo not given) |  | 16.4 µM (active)
Oc1cc2c(cc1O)CN(C(=S)NCCc1ccc(Cl)cc1)CCC2 |  | 13.3 µM (active) and 7.08 µM (active)
COC(=O)c1ccc(NC(=O)CSc2nnc(C3CC3)n2C)cc1 | 6.22% | 
COc1ccc(C2=NOC(COC(=O)c3ccc4ccccc4n3)C2)cc1 (stereo not given) | -5.82% | 
COc1ccc(/C=N/n2nnnc2N)cc1OC | 18.6% | 
CCOC(=O)c1c(S(=O)(=O)N2CCCC(C(=O)NCc3ccc(F)cc3)C2)c(C)n(CC)c1C (stereo not given) | -14.2% | 
COc1ccc(Oc2cn[nH]c2-c2ccc(OC)cc2O)cc1 |  | 25.9 µM (active)
O=S1(=O)CC(N2CCN(CCO)CC2)CN1Cc1cn(Cc2cccc(Cl)c2)nn1 (stereo not given) | -12.2% | 
CCOCCCN(C)C1CCN(C(=O)c2oc3ccccc3c2NC(=O)Cc2cccc([N+](=O)[O-])c2)CC1 | -22.5% | 
Cc1ccccc1-c1nc2cc(NC(=O)c3cccc(OCCC(C)C)c3)ccc2o1 |  | 23.1 µM (active)
CC(=O)NC1=NN(C(C)=O)C(C)(CCS(=O)(=O)c2ccc(Cl)c(Cl)c2)S1 (stereo not given) | 13% | 
Cc1nccn1-c1ccc(NC(=O)[C@H]2O[C@@H](n3ccc(=O)[nH]c3=O)[C@H](O)[C@@H]2O)cc1 | -11.3% | 
COc1cc(CNC(=O)c2cc3n(n2)CCCN(Cc2cccc(F)c2)C3=O)cc(OC)c1OC |  | 16.4 µM (active)
CCOc1ccc(NS(=O)(=O)c2ccc(C)c(C(N)=O)c2)cc1 |  | 20.6 µM (active)
O=C(/C=C/c1cn(CC(O)CN2CCc3ccccc32)c2ccccc12)c1ccc(Br)cc1 (stereo not given) |  | 18.4 µM (active)
CCc1nc2sc(C(=O)O)c(N)c2c2c1CCCC2 | -23.4% | 
CN1C(=O)/C(=C\c2cc(Br)cs2)c2ccccc21 | -29.3% | 
Cc1ccc(NS(=O)(=O)c2ccc(C(C)(C)C)cc2)cn1 | -4.37% | 

SMILES | activity change, negative = growth inhibition | Potency
CC(=O)N1c2ccc(S(=O)(=O)N3CCC(C(=O)NC4CCCCC4C)CC3)cc2CC1C (stereo not given) | 5.58% | 
C=CCn1c(SCC(=O)Nc2nc3ccccc3s2)nnc1-c1ccccc1O | -15.4% | 
O=c1ccc(-c2ccc(S(=O)(=O)Nc3ccccc3)o2)n[nH]1 | -6.29% | 
Cn1c(=O)c2c(nc(CN3CCOCC3)n2Cc2ccccc2)n(C)c1=O | -18.4% | 
CCNC(=O)C1(C)CCCN1C(=O)c1ccc(N(C)C)cc1 (stereo not given) | -2.17% | 
CCCNC(=O)c1cc(C2CCCN(C(=O)c3ccc4c(c3)CCO4)C2)on1 (stereo not given) | 5.21% | 
COc1cc(/C=N\NC(=O)C2C(=O)NCC2c2ccccc2)cc(OC)c1O (stereo not given) | 9.54% | 
O=[N+]([O-])c1ccc(N2CCN(c3ccc(F)cc3)CC2)cn1 | -1.17% | 
Cc1ccc(S(=O)(=O)N2CCCCC2)cc1NC(=O)CCNC(=O)c1ccccc1Cl | -14.2% | 
COCc1cc(=O)oc2cc(NS(=O)(=O)c3ccc(C)cc3)ccc12 | -6.27% | 
COCCN1C(=O)N[C@@H](c2ccccc2)C(C(=O)OC)=C1C |  | inactive
Cc1ccc(C(=O)Nc2nc(N)n(-c3ccccc3)n2)cc1 | -3.52% | 
O=C(Nc1ccccc1)N1CCC(C(=O)N2CCN(Cc3ccccc3)CC2)CC1 | -23.9% | 
O=C(c1cc(Cl)cc(Cl)c1)N1CCC(=O)N(C(COCc2ccccc2)Cc2ccccc2)CC1 (stereo not given) |  | 13 µM (active)
COc1ccc2c(c1)C(C)=CC(C)(C)N2C(=O)CNCc1ccc2c(c1)OCO2 |  | 20.6 µM (active)
CC(=O)N1c2ccc(S(=O)(=O)N3CCC(C(=O)NC4CCCC(C)C4C)CC3)cc2CC1C (stereo not given) | -25.8% | 
COc1cccc(NC(=O)c2ccc(S(=O)(=O)N(C)C)cc2)c1 | -1.56% | 
COc1ccc(N2C(=O)CC(Sc3n[nH]c(-c4ccc(C)cc4)n3)C2=O)cc1 (stereo not given) |  | 2.91 µM (active)
Cc1oc2c(C)c3oc(=O)c(CC(=O)N[C@@H](CC(C)C)C(=O)N[C@@H](Cc4ccccc4)C(=O)O)c(C)c3cc2c1C | 0.481% | 
Cc1c(Cl)cccc1NC(=O)NCc1ccc(C)n1C | 0.371% | 
O=C(N/N=C/c1ccc(OCc2ccccc2)cc1)c1ccc(O)cc1 | -0.604% | 
OC(COc1ccccc1)CN1CCN(c2cccc(Cl)c2)CC1 (stereo not given) | -8.22% | 
COc1ccc(CNC(=O)CN2C(=O)c3ccccc3S2(=O)=O)cc1 | -0.378% | 
CCOC(=O)N1CCN(S(=O)(=O)c2ccc3c(c2)C(C)C(=O)N3)CC1 (stereo not given) | 4.3% | 
CC(C)c1cc(CN2CCOCC2)cc(C(C)C)c1O | 13.7% | 

SMILES | activity change, negative = growth inhibition | Potency
COc1ccc(CN2C(=O)C(CC(=O)NC3CCCCC3)CC(C(=O)N3CCOCC3)=C2C)cc1 (stereo not given) | -10.3% | 
CNC(=S)NNC(=O)c1ccc(N(C)C)cc1 | 4.25% | 
COc1ccc(C(=O)CSc2c(C(C)C)cnc3c2c(=O)n(C)c(=O)n3C)cc1 |  | 16.4 µM (active)
O=C(c1cccc(-n2cccc2)c1)N1CCN(S(=O)(=O)c2ccc(F)cc2)CC1 | -14.8% | 
COC(=O)c1ccc([C@@H](O)[C@H](C)C(=O)CC(=O)OC(C)(C)C)cc1 | 4.03% | 
COc1ccc(C(=O)OC(C)C(=O)NC2CCCC2)cc1S(=O)(=O)N1CCOCC1 (stereo not given) | -15.1% | 
CSc1ccc(CNC(=O)c2ccc(NC(=O)C3=CSCCO3)cc2)cc1 | -10.5% | 
CSc1ccc(CCNC(=O)CS(=O)(=O)Cc2nc(-c3ccccc3F)oc2C)cc1 | -0.97% | 
Cc1[nH]n(-c2ccc([N+](=O)[O-])cc2)c(=O)c1C=NCCN1CCN(C(=O)c2ccccc2F)CC1 |  | 9.2 µM (active)
COc1ccc(CCNC(=O)COC(=O)c2cc(=O)c3ccccc3o2)cc1 | 2.28% | 
Cc1cc(C)cc(C(=O)N2CCN=C2SCc2ccc([N+](=O)[O-])cc2)c1 | -20.2% | 
C=CCn1cc(C(=O)NCc2ccc(Cl)cc2)c(=O)c2cc(S(=O)(=O)N(CC)CC)ccc21 |  | 20.6 µM (active)
O=S(=O)(NCCc1ccc(F)cc1)c1cccc2cccnc12 | -15.1% | 
CN(C)S(=O)(=O)c1ccc(N2CCCC2=O)c([N+](=O)[O-])c1 | 15.4% | 
OCCCC1CCCCN1Cc1nc(Cc2ccccc2Cl)no1 (stereo not given) | -5.93% | 
Nc1nc(NCc2ccccc2)n(-c2ccccc2)n1 | -6.22% | 
CCOC(=O)CN(C(=O)COc1nc(-c2ccccc2)cc(C)c1C#N)c1ccc(F)cc1 | -24.9% | 
Cc1nn(Cc2ccccc2)c(C)c1NS(=O)(=O)c1ccccc1 | 8.74% | 
O=C(CSc1ccccc1)Nc1cccc(S(=O)(=O)N2CCOCC2)c1 | -26.4% | 
O=C1c2ccccc2C(=O)c2c1cccc2N1CCN(C/C=C/c2ccccc2)CC1 | -28.2% | 
Cc1cccc(NC(=O)C2CCN(S(=O)(=O)c3cccc4cccnc34)CC2)c1 | -14.6% | 
Cc1ccc(S(=O)(=O)N2CC(C)N(S(C)(=O)=O)C2)cc1 (stereo not given) | 7.03% | 
Cc1ccc(OCCNC(=O)CCNS(=O)(=O)c2ccc(Br)cc2)cc1 | -29.3% | 
COc1ccc(C2/C=C\CN(CC(C)C)CC(=O)N2Cc2ccc(F)cc2)cc1 (stereo not given) | -28.6% | 
CC(=O)Nc1ccc(NC(=O)CCCNC(=O)c2ccc(Cl)cc2)cc1 | -1.54% | 

SMILES | activity change, negative = growth inhibition | Potency
Cc1ccc2nc(Nc3ncc4c(n3)CC(C)(C)CC4=O)nc(C)c2c1 | -9.06% | 
O=C(Nc1ccccc1C(=O)N1CCCCCC1)c1ccccc1Cl | 5.74% | 
O=[N+]([O-])c1ccc(N2CCN(c3ccc(O)cc3)CC2)c(Cl)c1 | -70.1% | 
O=C(NNC(=O)c1ccccc1[N+](=O)[O-])Nc1ccccc1C(F)(F)F | -6.86% | 
Cc1c(S(=O)(=O)N2CC(C)CC(C)C2)c(=O)n(C)c(=O)n1C (stereo not given) | 21.5% | 
Brc1nc2ncnc(NCc3ccco3)c2[nH]1 | -15.7% | 
CCCC1(C(=O)OC)NC(c2ccco2)C2C(=O)N(C)C(=O)C21 (stereo not given) | 7.77% | 
CC1(C)C(c2cccs2)=[N+]([O-])C2(CCCCC2=O)N1O (stereo not given) | 9.95% | 
Cn1nc(-c2ccccc2)c(CSc2cccc(Cl)c2)c1Cl |  | 16.4 µM (active)
CCN(C(=O)Cc1c(C(=O)O)n(CC)c2ccccc12)c1ccccc1C | 9.41% | 
COc1cccc2sc(N(CCCN(C)C)C(=O)C(c3ccccc3)c3ccccc3)nc12 |  | 20.6 µM (active)
O=Cc1cn(-c2ccccc2)nc1-c1ccccn1 | -24% | 
Cc1nc2ccc(C(=O)N(C)CC3CCCN(CCc4ccc(Cl)cc4)C3)cc2[nH]1 (stereo not given) |  | inactive
CCNC(=S)Nc1cccc(Cl)c1C | -13.1% | 
O=C(Cn1cc(SCc2cccc(Cl)c2)c2ccccc21)N1CCCCC1 |  | 18.4 µM (active)
CC(=O)Nc1cnc(-c2ccc(O)cc2C)cn1 |  | 9.2 µM (active)
C/C(N)=C(/C#N)C(=O)COC(=O)c1cc(-c2ccc(C)cc2)nc2ccccc12 | -28.9% | 
COc1ccc(NC(=O)NCc2ccc3c(c2)OCO3)c(OC)c1 | 9.94% | 
CCC(Oc1ccccc1C)C(=O)Nc1ccc(S(=O)(=O)Nc2cc(C)on2)cc1 (stereo not given) | 7.59% | 
Cc1ccc(-c2cc(N)n(Cc3cccc(Cl)c3)n2)cc1 | -22.3% | 
Cc1nn(CC(=O)NC2CCCCC2)c(=O)c2cccn12 | 14.8% | 
N#CC1(NC(=O)COC(=O)CCN=C2NS(=O)(=O)c3ccccc32)CCCCC1 | 12.3% | 
COc1cc(SC)ccc1C(=O)N(Cc1ccccc1)c1ccccc1 | -29.6% | 
O=C(O)c1ccc(Cn2c(=S)[nH]c3cc(Cl)ccc3c2=O)cc1 | 2.38% | 
COc1ccccc1N1CCN(CCN2C(=O)c3ccccc3C(C)(C)C2=O)CC1 |  | 14.6 µM (active)
